# This is a sample that favours compounds with a hit; in the whole collection about 6% have one here.
# D1 PAM: Potentiators of Human D1 Dopamine Receptor: qHTS. AID 504651, 2011. D(1A) dopamine receptor (Homo sapiens), P21728. HEK293 TREx D1 cells, calcium flux, dopamine EC20 potentiation. potentiation, % at 10 µM. 0.036% of 360,000 active; in the data active = potentiation above about 30%; note: 0% is about no effect
# DRD3 agonist: qHTS of D3 Dopamine Receptor Agonist: qHTS; D(3) dopamine receptor (Homo sapiens), P35462; D3R DiscoveRx beta-arrestin cells, luminescence, 90 min; max activation, %; 0.58% of 410,000 active; AID 652048, 2013; in the data active = max activation above about 30%; note: 0% is about no effect
# Target sequence (P35462 whole entry, looked up): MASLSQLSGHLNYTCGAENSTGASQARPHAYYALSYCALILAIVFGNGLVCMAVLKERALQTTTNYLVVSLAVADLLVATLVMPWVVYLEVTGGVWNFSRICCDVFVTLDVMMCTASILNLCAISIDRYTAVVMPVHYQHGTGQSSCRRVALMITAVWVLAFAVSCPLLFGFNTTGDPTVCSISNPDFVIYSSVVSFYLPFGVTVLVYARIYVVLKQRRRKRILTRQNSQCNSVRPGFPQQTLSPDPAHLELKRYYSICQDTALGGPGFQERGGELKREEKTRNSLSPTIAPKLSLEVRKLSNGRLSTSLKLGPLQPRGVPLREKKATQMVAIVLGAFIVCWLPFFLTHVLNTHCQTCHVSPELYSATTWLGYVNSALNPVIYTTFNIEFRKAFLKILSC
#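 Agonist-mode cell screen: cells plated at 1500/well and incubated overnight at 37 °C, then exposed to library compounds for 90 min at 37 °C. Detection reagent was added for 30–60 min at room temperature, and luminescence was read.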
# D1 agonist: Allosteric Agonists of the Human D1 Dopamine Receptor: qHTS; D(1A) dopamine receptor (Homo sapiens), P21728; HEK293 T-REx D1 cells, calcium flux, agonist mode; activation, % at 2 µM; 1% of 360,000 active; in the data active = activation above about 30%; note: 0% is about no effect
#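 Agonism was scored from calcium flux recorded over 180 s (1 read/s) after pintool compound addition, following a 10-cycle baseline. Cells were inducible force-coupled HEK293 TREx D1, plated overnight at 30 C and loaded with no-wash calcium dye.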
# D1 antag: Antagonist of Human D 1 Dopamine Receptor: qHTS; D(1A) dopamine receptor (Homo sapiens), P21728; HEK293 TREx D1 cells, calcium flux, dopamine EC80; stronger effect = lower value; activity change, negative = inhibition, % at 10 µM; 3.2% of 360,000 active; AID 504652, 2011; in the data active = activity change below about -30%; note: % is set by controls: 0 for no effect and ±100 for the full control effect
#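 Allosteric or orthosteric antagonism assessed as attenuation of the calcium response to EC80 dopamine, added 180 s after compound, in induced HEK293 Trex D1 cells loaded with no-wash calcium dye.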
# DRD3 antagonist: qHTS of D3 Dopamine Receptor Antagonist: qHTS; D(3) dopamine receptor (Homo sapiens), P35462; D3R cells, DiscoveRx beta-arrestin luminescence, antagonist mode; stronger effect = lower value; max response, negative = inhibition, %; 2.5% of 360,000 active; AID 652054, 2013; in the data active = max response below about -50%; inconclusive = no clear call, values can overlap the other calls; note: % is set by controls: 0 for no effect and ±100 for the full control effect
#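 Cells plated overnight at 1500 cells/well, then exposed to library compounds with dopamine controls for 90 minutes at 37 degrees C. DiscoveRx reagent added for 30–60 minutes at room temperature; luminescence read, quantitative HTS format.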
# Active calls of the source: *; ? = inconclusive; nt = no result given; ! = not confirmed by another sample.
SMILES,D1 PAM,DRD3 agonist,D1 agonist,D1 antag,DRD3 antagonist
O=C1c2cccc(O)c2C(=O)c2c(O)cccc21,-1.9,-13.0,3.4,-1.5,nt
COC(=O)c1ccc(NC(=O)C(=O)c2c[nH]c3ccccc23)cc1,-8.3,0.6,-1.4,-6.8,23.0
CCCCn1c(N)c(N(CCC(C)C)C(=O)c2ccc([N+](=O)[O-])s2)c(=O)[nH]c1=O,-0.5,2.4,0.0,3.8,13.2
O=C(NCc1ccco1)c1ccccc1-c1nc(-c2ccc(F)cc2)no1,2.5,-0.3,-0.3,-45.4*,8.2
OC1(c2ccccc2)CCN(Cc2ccccc2)C2CCCCC21 (centres undefined),0.1,12.2,5.4,8.6,-85.2*
Fc1ccc(NC(=S)NN2CCOCC2)cc1Cl,-2.9,-7.6,3.6,-32.3*,2.4
COc1ccc(Cl)cc1NC(=O)CN(C)C(=O)c1cc(-c2ccncc2)nc2ccccc12,-3.9,-5.0,2.6,-11.3,?
COC(=O)c1c(-c2ccsc2)sc2ccc(-c3cc(OC)c(OC)c(OC)c3)cc12,nt,53.3*,nt,nt,49.2
COc1cccc(CN2CCN(Cc3cc(OC)c(OC)c(OC)c3)CC2)c1OC,-5.7,-8.0,5.5,-18.5,-22.1
CCCS(=O)(=O)N1CCN(CC2CC3C=CC2C3)CC1 (centres undefined),-2.4,-6.1,1.0,0.2,-21.3
CC(CCc1ccccc1)NC(=O)COC(=O)c1ccc(NC(=O)CC#N)cc1 (centres undefined),-3.3,9.3,3.8,9.7,10.2
CCCn1c(N2CCOCC2)nc2c1c(=O)[nH]c(=O)n2C,0.1,-10.5,4.8,-5.8,-5.5
CN(C)CC/C=C1/c2ccccc2CS(=O)(=O)c2ccccc21,nt,6.2,nt,nt,-5.2
COc1cc(C(=O)NC(=S)NNC(=O)c2ccc3c(c2)OCO3)cc(OC)c1OC,8.5,30.2*,3.7,-20.5,11.5
O=C1NC(=Nc2ccccc2)S/C1=C\c1cccn1-c1ccccc1,-3.4,-4.8,3.9,5.4,-70.2*
COc1ccc(C2(O)CCN(CCCCOc3ccccc3)CC2)cc1,-17.1,-34.4,36.1*,-18.3,-90.0*
CCCCn1nnnc1C(c1ccc(OC)cc1)N1CCN(C/C=C/c2ccccc2)CC1 (centres undefined),nt,-18.8,nt,nt,-107.0*
CC1CCCCN1C/C=C/c1ccccc1[N+](=O)[O-] (centres undefined),-5.2,-20.6,3.9,-10.4,-29.3
O=S1(=O)N=C(N/N=C/c2cccs2)c2ccccc21,-5.0,1.9,3.0,-30.8*,-2.3
COc1ccc(NC(=O)CSc2nc(-c3ccco3)cc(C(F)(F)F)n2)cc1OC,-2.0,10.7,11.9,-30.5*,nt
Cc1ccc(CCNC(=O)C(CC(C)C)NS(=O)(=O)c2ccc3c(c2)oc(=O)n3C)cc1 (centres undefined),-1.4,-10.6,5.3,7.7,nt
Cn1cnnc1SCC(=O)Nc1cc(C(=O)O)cc(C(=O)O)c1,-4.1,0.1,1.5,-0.7,nt
C/C=C/c1ccc(OCCCN2C(=O)NC(C)(C)C2=O)c(OC)c1,3.5,2.9,-0.9,9.9,-20.4
COC(=O)CSc1ncc2c(n1)-c1ccccc1N(Cc1cccc(F)c1)S2(=O)=O,-1.4,4.3,2.2,10.1,nt
CC(=O)Nc1cc(C(=O)N2CCCC2)ccc1Sc1ccc(Cl)cc1,-6.8,63.1*,3.4,-12.4,57.9
SMILES,D1 PAM,DRD3 agonist,D1 agonist,D1 antag,DRD3 antagonist
Cc1c(Cl)cccc1NC(=S)N1CCN(Cc2ccccc2)CC1,-1.6,-5.4,7.9,-16.0,-13.0
Nc1[nH]c(C(=O)c2ccccc2)c(-c2ccc(Cl)cc2)c1C(=O)NCc1ccccc1,nt,56.7*,nt,nt,0.0
COc1cccc(/C=N/NC(=O)CNC(=O)c2cccnc2)c1O,-7.4,-16.8,1.0,-19.8,5.0
CCCc1nnc(NC(=O)c2cc3ccccc3o2)s1,-3.1,-6.3,0.6,-52.7*,0.6
O=C(N/N=C/c1ccc(O)cc1)c1cc[n+](Cc2ccccc2)cc1,0.1,-3.1,0.1,8.9,?
CC1(C(=O)NCCC(F)(F)F)Cc2c(-c3cccc(C(N)=O)c3)ccnc2O1 (centres undefined),nt,-4.3,nt,nt,-59.3*
CCc1ccccc1N(CC(=O)NC(C)C)C(=O)CCC(=O)Nc1nccs1,1.0,3.4,6.5,26.5,-7.1
CCS(=O)(=O)Nc1cccc(C2=NN(C(C)=O)C(c3cccs3)C2)c1 (centres undefined),-2.8,-2.0,2.7,-47.0*,-0.4
CC(Oc1ccc(F)cc1)C(=O)Nc1cccc(S(=O)(=O)N(C)c2ccccc2)c1 (centres undefined),nt,-2.7,nt,nt,-1.3
C/C(=N\NC(=O)c1ccc(=O)[nH]n1)c1cccnc1,-1.4,-1.2,2.0,-0.5,-27.9
CNC[C@H](O)c1cccc(O)c1,-5.8,44.6*!,0.8,-72.6*,-14.2
C/C(=N\NS(=O)(=O)c1ccc(C)c([N+](=O)[O-])c1)c1ccc2c(c1)OCO2,2.9,-14.4,3.4,4.5,-18.9
COc1ccc(-c2c(-c3ccccc3OC)sc3ccccc23)cc1C=O,3.2,-2.3,1.8,nt,-59.6*
CC(=O)OC(COc1ccccc1)Cn1cnc2cc(C)c(C)cc21 (centres undefined),-4.2,0.2,2.5,-4.2,-58.6*
CSc1ncccc1C(=O)NCC(c1cccs1)N1CCOCC1 (centres undefined),-2.8,-2.5,3.0,-80.1*,2.1
Cc1ccc(CSc2nnc3c(n2)OC2(Nc4ccccc4-3)C(=O)Nc3ccc(F)cc32)cc1 (centres undefined),-0.7,-22.1,2.9,6.5,?
COc1ccc(CCNC(=O)C(=O)c2cn(CC(=O)N3CCCC3)c3ccccc23)cc1,nt,-5.7,nt,nt,-4.4
CCOC(=O)c1cc(-c2ccc(C)cc2)n(CCC(=O)NCCN(C)C)c1C,-7.0,-21.0,63.1*,-8.2,-6.5
CCOC(=O)[C@@H]1[C@H]2COc3cc(OC)ccc3[C@H]2N2C(=O)N(c3ccc(Cl)cc3)C(=O)[C@]12C,nt,0.5,nt,nt,12.8
COC(=O)c1nc(NC2=NCCCCC2)n[nH]1,-2.5,1.1,0.7,-36.4*,-1.7
CCOc1ccccc1NC(=O)c1c(NC(=O)c2cccc(C)c2)sc2c1CCCC2,1.2,8.5,1.0,2.7,nt
CCOC(=O)C1=C(C)N(C)C(=O)NC1c1cccc2ccccc12 (centres undefined),3.5,-5.9,1.3,16.4,0.3
C=CC[N@@+]12CC[C@@]34c5ccccc5N5/C=C6/[C@H]7C[C@H]8[C@@]9(CC[N@@+]8(CC=C)C/C7=C/CO)c7ccccc7N(/C=C(/[C@@H](C[C@@H]31)/C(=C\CO)C2)[C@H]54)[C@@H]69,nt,-3.1,nt,nt,nt

# Screening results deposited in PubChem by National Center for Advancing Translational Sciences (NCATS).
